Measured values as given in the supplement of paper PMC4723716.

System: Plasmodium falciparum NF54 gametocytes
Assay: viability index relative to DMSO control (fraction); higher = less gametocyte killing
Conditions: gametocyte stage: Stage I viability index; 12.5 µM; incubation time: 72 h
Method in brief: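 The viability index was calculated as the gametocyte particle count over the plate mean of solvent-only wells. For this, P. falciparum NF54 gametocytes of every stage (I–V) were held with compound at 12.5 µM for 72 hr at 37°C under low oxygen in 384-well plates. MitoTracker Red CMXRos staining for 20 min was followed by transfer of 5 µl into 40 µl of 500 nM dye in serum-free medium, with three fields imaged after 30 min.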

| SMILES | viability index |
| --- | --- |
| CCOc1ccc(N2C(N)=NC(N)=NC2(C)C)cc1 | 1.12 |
| COCCNC(=O)c1ccc(OC2CCN(Cc3ccc(F)c(F)c3)CC2)c(Cl)c1 | 0.672 |
| CCOC(=O)c1cnc2c(C)cc(C)cc2c1Nc1ccc(OC)c(OC)c1 | 1.09 |
| CN1CCN(c2ncnc3c2[nH]c2ccc(Cl)cc23)CC1 | 0.263 |
| CCOC(=O)c1ccc2nc(-c3ccccc3)cc(O)c2c1 | 0.606 |
| COc1ccc(-c2c(C)nn3c(N)c(C#N)cnc23)cc1OC | 0.0343 |
| CCCCCn1c(=N)n(CC(O)COc2cccc(C)c2)c2ccccc21 (stereo not drawn) | 0.0988 |
| Cc1cc(Nc2cccc(F)c2)nc(NCc2ccccc2)n1 | 0.0365 |
| Cc1ccc(-c2cc3c(nn2)-c2ccccc2C3=O)cc1 | 0.61 |
| CCOC(=O)C1=C(c2ccccc2)N=c2sc(=Cc3cc(C)n(-c4ccc(F)cc4)c3C)c(=O)n2C1c1cccc(OC)c1OC (stereo not drawn) | 0.806 |
| CC1CCN(Cc2ccc(NC(=O)c3cc4ccc5cccnc5c4[nH]3)cc2)CC1 | 0.265 |
| COc1cc(SC)ccc1C(=O)N1CCCC(C)C1 (stereo not drawn) | 0.982 |
| O=C(Nc1ccc(N2CCN(Cc3ccccc3)CC2)cc1)c1cccs1 | 0.941 |
| CCN(Cc1ccccc1)C1CCN(Cc2cc(Br)ccc2O)CC1 | 0.0376 |
| c1ccc2c(NCCc3c[nH]c4ccccc34)c3ccccc3nc2c1 | 0.145 |
| CN(C)c1ccc(-c2nc3cc(N)ccc3[nH]2)cc1 | 0.0873 |
| N=c1c2ccccc2nnn1-c1cccc(C(F)(F)F)c1 | 0.988 |
| O=C(Nc1cccc(-c2nc3ccccc3[nH]2)c1)c1cccc(NC(=O)c2ccco2)c1 | 0.424 |
